Reference: PubChem BioAssay (EPA / NIEHS)
Values joined by “and” are separate entries in the source; they are usually repeats but may differ in a detail not shown here. Equal entries are not always repeated. Some structures have more than one record in an assay (separate samples or runs), and their calls can disagree. Active and inactive are the calls of the source. How the source made its calls: active means hit-call score of the fitted dose curve at least 0.9, where 1 is the maximum; inactive means score below 0.9.

These compounds were tested on Tumor necrosis factor (Homo sapiens) (UniProt P01375) (assay: BSK_BT_xTNFa: BioMAP Diversity Plus: BT Assay for Tumor necrosis factor alpha (TNF-alpha) Biomarker Activity (AID 2284230)). Conditions: primary human B cells with PBMC.
Sequence of Tumor necrosis factor (Homo sapiens) (P01375 whole entry, looked up): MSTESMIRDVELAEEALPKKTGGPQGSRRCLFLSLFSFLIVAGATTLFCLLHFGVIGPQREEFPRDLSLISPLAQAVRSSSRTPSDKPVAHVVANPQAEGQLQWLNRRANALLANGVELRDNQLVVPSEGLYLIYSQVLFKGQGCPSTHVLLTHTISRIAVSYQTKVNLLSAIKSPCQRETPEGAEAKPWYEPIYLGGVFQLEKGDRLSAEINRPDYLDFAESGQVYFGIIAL
Experimental: BSK_BT is a cell-based, multiplexed-readout assay that uses B cell and peripheral blood mononuclear cells, a human vascular primary cell co-culture, with measurements taken at 24 hours after chemical dosing in a microplate: 96-well plate.BSK_BT_xTNFa is an assay component of the BSK_BT assay. It measures secreted TNF-alpha related to regulation of gene expression using LumineX xMAP technology.Data from the assay component BSK_BT_xTNFa was analyzed at the endpoint, BSK_BT_xTNFa, in the positive analysis fitting direction relative to DMSO as the negative control and baseline of activity. Using a type of cytokine quantitation reporter, gain or loss-of-signal activity can be used to understand protein changes. To generalize the intended target to other relatable targets, this assay endpoint is annotated to the 'cytokine' intended target family, where the subfamily is 'inflammatory factor'.
The levels of cell surface (or secreted, indicated by the prefix "s") biomarker endpoints were measured by ELISA. Overt cytotoxicity to cells in confluent adherent cultures (all systems other than the BT system) was assessed by measuring total protein levels using sulforhodamine B (SRB) staining in parallel cultures at the time of biomarker measurements, indicated as SRB endpoints. For proliferation assays for adherent cell types, individual cell types are cultured at sub-confluence and relative cell numbers quantified by SRB staining at time points optimized for each system (48 h: 3C and CASM3C systems; 72 h: BT and HDF3CGF systems; 96 h: SAg system). SRB was performed by staining cells with 0.1% SRB after fixation with 10% TCA and reading wells at 560 nm.Viability and proliferation of PBMC (T cells) was quantified by Alamar Blue reduction for the SAg and BT systems. For PBMC viability (referred to as PBMC Cytotoxicity within the assay endpoint names), cells were plated (75,000/well in a 96-well plate) and then chemical samples added for 1 h before addition of activators, SEB and TSST-1 (20 ng/mL final concentration each). Cells were incubated for 90 h. Then, Alamar Blue (20 uL/well) (Invitrogen, Cat DAL1100) was added for 6 h, and the plates were read with a fluorescence microplate reader at 546/580 nm (excitation/emission). For PBMC proliferation, cells were plated and activated as above but incubated for only 16 h prior to addition of Alamar Blue. Plates were read after 6 h.

Compound | outcome | AC50
O=S(=O)(OCC(F)F)C(F)(F)F | inactive | 1.01 µM (active)
Oc1ccc(Nc2ccccc2)cc1 |  | 30.1 µM (active)
OCCCC(F)(F)C(F)(F)C(F)(F)C(F)(F)C(F)(F)C(F)(F)C(F)(F)F |  | 20.2 µM (active) and 23 µM (active)
FC(F)(F)C(F)(F)CNCC(F)(F)C(F)(F)F | inactive | 
COC(=O)CCC(F)(F)C(F)(F)C(F)(F)C(F)(F)F | inactive | 
FC(F)(F)C(F)(F)C(F)(F)C(F)(F)C(F)(F)CCI | inactive | 
CCc1c(Br)c(Br)c(Br)c(Br)c1Br | inactive | 
CCN(CC)c1ccc2c(C)cc(=O)oc2c1 | inactive | 
C=C(C)C(=O)OCC(F)(F)C(F)(F)C(F)(F)F | inactive | 
OCC(F)(F)C(F)(F)C(F)(F)F | inactive | 
CC(=O)Nc1ccc(N=Nc2cc(C)ccc2O)cc1 | inactive | 
CCCCCCC(C)OC(=O)CCCCC(=O)OC(C)CCCCCC (stereo not given) | inactive | 
C=CC/C=C/C/C=C/C/C=C/C | inactive | 
O[Si](c1ccccc1)(c1ccccc1)c1ccccc1 |  | 38.2 µM (active)
CCCCNc1ccccc1 | inactive | 
Cc1ccc(S(=O)(=O)OCC(F)(F)C(F)(F)C(F)(F)C(F)(F)C(F)(F)C(F)F)cc1 | inactive | 
C=CC(F)(F)C(F)(F)C(F)(F)C(F)(F)C(F)(F)C(F)(F)C(F)(F)C(F)(F)F | inactive | 
CCCCOCCOCCOC(=O)CCCCC(=O)OCCOCCOCCCC | inactive | 
OCC(F)(F)C(F)(F)C(F)(F)C(F)(F)C(F)(F)C(F)(F)F | inactive | 41.2 µM (active)

Compound | outcome | AC50
OCC(F)(F)C(F)(F)C(F)(F)C(F)(F)C(F)(F)C(F)F | inactive | 
CCCCCCCCCCCCCCCC[N+](C)(C)Cc1ccccc1 |  | 5.5 µM (active)
C=C(C)C(=O)OCC(F)(F)C(F)(F)C(F)(F)C(F)(F)C(F)(F)C(F)(F)C(F)(F)F | inactive | 
FC(F)(F)C(F)(F)C(F)(F)CI | inactive | 
CO[Si](OC)(c1ccccc1)c1ccccc1 | inactive | 
O=C(O)C(F)(F)C(F)(F)F | inactive | 
FC(F)(F)C(F)(F)C(F)(F)C(F)(F)C(F)(F)C(F)(F)C(F)(F)C(F)(F)F | inactive | 
O=C(O)C(F)(F)C(F)(F)C(F)(F)F | inactive | 
FC(F)(I)C(F)(F)C(F)(F)C(F)(F)I |  | 48.3 µM (active) and 46.1 µM (active) and 46 µM (active)
O=C(O)C=C(C(F)(F)F)C(F)(F)F |  | 30 µM (active) and 34.9 µM (active)
C=CC(=O)OCC(F)(F)C(F)(F)C(F)(F)C(F)(F)C(F)(F)C(F)(F)C(F)(F)F | inactive | 44.7 µM (active)
FC(F)(F)C(F)(F)C(F)(F)C(F)(F)C(F)(F)C(F)(F)CCS | inactive | 
O=C(CC(=O)C(F)(F)C(F)(F)F)C(F)(F)F | inactive | 
O=C(O)C(F)(OC(F)(F)C(F)(OC(F)(F)C(F)(OC(F)(F)C(F)(F)C(F)(F)F)C(F)(F)F)C(F)(F)F)C(F)(F)F (stereo not given) | inactive | 
NC(=O)C(F)(F)C(F)(F)C(F)(F)C(F)(F)F | inactive | 
CC(CCl)OP(=O)(OC(C)CCl)OC(C)CCl (stereo not given) | inactive | 
O=C(Cl)C(F)(F)C(F)(F)C(F)(F)C(F)(F)C(F)(F)C(F)(F)C(F)(F)C(F)(F)F | inactive | 
O=C(O)C(F)(F)C(F)(F)C(F)(F)C(F)(F)F | inactive | 
